Holding throughout (experiment): PBM binding z-score (relative to random genomic background probes); higher = stronger binding; sequences stand for … in GC…GCGATTGACAGCGTAGAATGAAGG
Test [1] concerns FXR:RXRa (NR concentration 270 nM, RXRa partner concentration 90 nM). In a few lines: (§1)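 Antibodies against each partner of ligand-free nuclear receptor dimers (one per run) detected binding on custom Agilent 4×180K protein-binding microarrays after 1 h incubation. The double-stranded probes had 34-nt variable regions carrying direct-repeat seeds, single-nucleotide variants, half-site ablations and random human genomic background sequences. Binding z-scores, from regression-normalized fluorescence, use the random background probes as reference.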

Test [2] has as its system LXRa homodimer (NR concentration 270 nM). Summed up: as §1
Test [3] deals with LXRb homodimer (NR concentration 270 nM). In a few lines: as §1
Test [4] relates to PPARg:RXRa (NR concentration 180 nM, RXRa partner concentration 90 nM). Summed up:
as §1

Test [5] relates to PPARg:RXRa 270nM:90nM, anti-RXR (NR concentration 270 nM, RXRa partner concentration 90 nM). In a few lines: as §1
Test [6] concerns PPARg:RXRa 30nM:10nM, anti-RXR (NR concentration 30 nM, RXRa partner concentration 10 nM). Summed up: as §1
In test [7] the test system is PPARg:RXRa 90nM:30nM, anti-RXR (NR concentration 90 nM, RXRa partner concentration 30 nM). In a few lines:
as §1

For test [8], the system named is PPARg:RXRa DBDmut IVT, anti-RXR (DBD mutation: RXRa K156A/R161A, NR concentration 270 nM, RXRa partner concentration 90 nM). Summed up: as §1
Test [9] relates to PPARg:RXRa IVT, anti-PPARg (NR concentration 270 nM, RXRa partner concentration 90 nM). In a few lines: as §1
In test [10] the test system is PPARg DBDmut:RXRa IVT, anti-PPARg (DBD mutation: PPARg1 K132A/R137A, NR concentration 270 nM, RXRa partner concentration 90 nM). In a few lines:
as §1

Test [11] deals with PPARg DBDmut IVT, anti-PPARg (DBD mutation: PPARg1 K132A/R137A, NR concentration 270 nM). Summed up: as §1
The test system of test [12] is PPARg homodimer (NR concentration 180 nM). In a few lines: as §1
Test [13] concerns PXR:RXRa (NR concentration 270 nM, RXRa partner concentration 90 nM). Summed up:
as §1

The test system of test [14] is PXR homodimer (NR concentration 270 nM). Summed up: as §1
Test [15] has as its system RARa:RXR (NR concentration 270 nM, RXRa partner concentration 90 nM). Summed up:
as §1

Test [16] has as its system RARa homodimer (NR concentration 270 nM). Summed up: as §1
The test system of test [17] is RARb:RXRa (NR concentration 270 nM, RXRa partner concentration 90 nM). Summed up:
as §1

Test [18] concerns RARb homodimer (NR concentration 270 nM). Summed up: as §1

Consider ACTAGTTGGTCAGCTGAGGTCACACCCAATTCGG, for which the PBM binding z-score came out at 2.83 in test [1]; 2.07 in test [2]; 0.443 in [3]; 1.54 in test [4]; 2.06 in [5]; 0.239 in test [6]. The PBM binding z-score turned out to be 1.19 in [7]; 1.35 in test [8]; 2.55 in test [9]; 1.1 in test [10]; 0.595 in test [11]; 2.35 in test [12]. Moreover, the PBM binding z-score in [13] amounted to 5.14; in test [14], 1.25; in test [15], 4.27; in test [16], 0.354; in test [17], 3.57; in test [18], 4.33.

TAGCCTAGGTCATGGGCCAGTGTACCACGCGAAC: the PBM binding z-score in test [1] is 4.82; in [2], 0.0441; in test [3], -0.0634; in test [4], 4.13; in test [5] it was 3.87; in [6] it was 1.39. Besides, the PBM binding z-score in [7] came out at 2.66; in test [8], 1.74; in test [9], 3.43; in [10] it was 0.332; in test [11], 0.203; in test [12], 1.42. The PBM binding z-score in [13] is 1.6; in [14], -0.511; in [15], 2.86; in test [16] it was -0.252; in test [17] it was 4.01; in [18], 3.09.

With AGAATGAGGTTACCAAAGTTCAGGGAAACGCTTG, the PBM binding z-score was 3.73 in test [1]; 7.31 in [2]; -0.0133 in [3]; 3.65 in [4]; 4.08 in test [5]; 1.65 in [6]. In addition, the PBM binding z-score in [7] amounted to 3.24; in [8], 3.96; in test [9], 4.09; in test [10], 0.616; in test [11] it was 0.161; in [12], 1.31. Further, the PBM binding z-score is 6.02 in [13]; 3.03 in [14]; 3.93 in [15]; 0.38 in test [16]; 3.81 in [17]; 3.93 in test [18].

CAAACTAGTTCAAGAGGTCAAAGTCCGCTTCCCG: the PBM binding z-score is 5.96 in [1]; 8.11 in test [2]; 2.39 in test [3]; 3.84 in test [4]; 5.47 in test [5]; 2.85 in test [6]. For the same sequence, the PBM binding z-score in [7] is 4.8; in test [8], 2.43; in [9], 2.96; in test [10], -0.123; in [11], 0.442; in test [12], 5.22. The PBM binding z-score in test [13] came to 5.97; in test [14] it was 5.56; in [15], 6.53; in test [16], 2.22; in [17], 4.52; in test [18], 4.85.

Consider CGTCCAAGGTCATTGGAGGTCAGTGAAGACAGAT, for which the PBM binding z-score in [1] turned out to be 7.92; in [2] it was 6.77; in [3], 1.93; in [4], 5.48; in test [5], 5.76; in [6], 2.48. Also, the PBM binding z-score was 4.57 in test [7]; 3.6 in test [8]; 4.79 in [9]; 0.319 in [10]; -0.697 in test [11]; 5.59 in [12]. The PBM binding z-score in [13] was found to be 7.17; in test [14], 8.63; in test [15], 6.25; in [16], 2.43; in test [17], 5.56; in [18] it was 5.54.

On to GATATAGGGTCAGCTAGAGGCCAGAGTATGGAAA, for which the PBM binding z-score in test [1] is 5.03; in [2], 0.0568; in test [3] it was -0.307; in [4], 4.09; in [5] it was 3.86; in [6], 1.25. Besides, the PBM binding z-score was 2.44 in test [7]; 2.49 in test [8]; 3.12 in [9]; 0.476 in [10]; 0.427 in test [11]; 1.99 in test [12]. Besides, the PBM binding z-score in test [13] was determined as 3.23; in test [14], 0.376; in test [15], 4.57; in test [16] it was 0.593; in test [17], 4.34; in test [18], 3.75.

For GCTTACGGGTCCAAGGTTATAGCATGAATAGAAT, the PBM binding z-score in test [1] is 0.369; in test [2] it was -0.143; in test [3], -0.0563; in test [4], 1.97; in [5] it was 2.86; in test [6], 1.43. Besides, the PBM binding z-score in [7] is 2.47; in [8] it was 0.18; in test [9], 0.338; in test [10], 0.865; in [11] it was -0.558; in test [12], 0.0227. The PBM binding z-score came to 0.869 in test [13]; 0.331 in test [14]; 1.06 in [15]; 0.0844 in test [16]; 0.932 in test [17]; 0.871 in test [18].

Regarding AATACAGGGTGACTAGGCCAGAGTAGGTACGAAT, the PBM binding z-score in [1] was 0.201; in test [2], 0.00715; in test [3], -0.0758; in test [4] it was 2.6; in test [5] it was 2.06; in test [6], 0.461. Besides, the PBM binding z-score turned out to be 1.08 in [7]; 2.23 in test [8]; 3.48 in test [9]; 1.24 in test [10]; 0.872 in test [11]; 0.246 in [12]. Besides, the PBM binding z-score in test [13] turned out to be 0.11; in test [14] it was 0.336; in [15], 0.341; in test [16], 0.259; in [17] it was 0.856; in [18], 0.729.

The values are drawn from the supplement of paper PMC6555819.
